High-throughput results (PubChem BioAssay)
GRP78 ERSR act: ER stress response induction in glioma | U87-MG GRP78 promoter luciferase reporter, 16 h | Potency, µM, inactives show top-dose activation, actives largely listed as activators | 0.02% of 420,000 active | AID 602332; further: series mostly up to about 76 µM; % of control where 0% means no effect; nearly all actives have a fitted effect of over 35% in size
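ERSR induction read as luciferase luminescence (Bright-Glo, 10 min at room temperature) in stably transfected human U87-MG glioma cells exposed to compounds for 16 h, using GRP78 as sensor.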
12-LOX inh: ALOX12 (human) lipoxygenase inhibition. AID 1671190. P18054. purified 12hLO, xylenol orange hydroperoxide absorbance. 1.1% of 580,000 active. Potency, µM (highest dose often 108 µM), inactives show top-dose activity change, negative = inhibition, usual class: inhibitors; further: on the % scale 0 is the no-effect control and ±100 the full control effect
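Purified human 12hLO (150 nM final) in 25 mM Hepes, 0.01% Triton X-100, pH 7.0 was preincubated 15 min at room temperature with compound. Then 40 uM arachidonic acid was added, 30 min. Hydroperoxide was read by Fe-XO absorbance ratio 573/405 nm.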
G9a inh: inhibitors of human histone lysine methyltransferase G9a | 8.8% of 350,000 active | G9a H3K9 monomethylation, AlphaScreen, 2 h | Q96KQ7 | Potency, µM (titrated, usually from 102 µM), for the others: at the highest dose activity, negative = inhibition, hits mostly inhibitors; further: on the % scale 0 is the no-effect control and ±100 the full control effect; nearly all actives have a fitted effect of over 75% in size
Target sequence (Q96KQ7 913-1193 limits assumed): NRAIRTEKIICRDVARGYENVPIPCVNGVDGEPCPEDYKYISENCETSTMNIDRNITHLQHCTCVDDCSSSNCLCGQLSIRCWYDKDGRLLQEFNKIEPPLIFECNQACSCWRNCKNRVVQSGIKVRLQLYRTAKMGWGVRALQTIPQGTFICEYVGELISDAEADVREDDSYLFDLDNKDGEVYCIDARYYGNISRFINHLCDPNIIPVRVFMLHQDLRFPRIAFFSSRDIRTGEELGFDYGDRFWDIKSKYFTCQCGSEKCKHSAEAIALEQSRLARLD
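Readings reflect AlphaScreen signal from monomethyl-H3K9 antibody detection. HMT at 20 nM; substrate b-H3K9 500 nM; cofactor SAM 20 uM; 2 h RT reaction; compounds tested as titrations in qHTS with 15 min preincubation.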
VDR inh: blocks the human vitamin D receptor; 0.93% of 400,000 active; VDR-SRC2-3 peptide fluorescence polarization, 2 h; Potency, µM, inactives show max response, negative = inhibition, actives largely listed as inhibitors; further: on the % scale 0 is the no-effect control and ±100 the full control effect
Target sequence (P11473 whole entry, looked up): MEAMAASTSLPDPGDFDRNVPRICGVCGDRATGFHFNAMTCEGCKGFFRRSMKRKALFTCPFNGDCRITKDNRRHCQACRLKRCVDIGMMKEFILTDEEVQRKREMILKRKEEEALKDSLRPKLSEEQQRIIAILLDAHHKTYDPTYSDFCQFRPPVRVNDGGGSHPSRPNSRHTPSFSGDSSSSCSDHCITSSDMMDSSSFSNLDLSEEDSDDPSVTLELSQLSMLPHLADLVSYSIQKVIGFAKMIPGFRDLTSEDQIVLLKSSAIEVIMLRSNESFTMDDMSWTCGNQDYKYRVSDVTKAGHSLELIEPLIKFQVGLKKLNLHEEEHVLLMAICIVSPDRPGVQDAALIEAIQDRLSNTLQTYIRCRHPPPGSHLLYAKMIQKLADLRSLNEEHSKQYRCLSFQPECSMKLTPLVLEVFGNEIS
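After 23 nl compound addition and a short centrifugation, plates sat for 2 hours at ambient temperature; polarization of fluorescence then indicated loss of VDR binding to peptide SRC2-3.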
Sfp inh: Sfp phosphopantetheinyl transferase inhibition. AID 1490. 3.5% of 310,000 active. Q9F4F7. Biochemical Sfp PPTase activity, qHTS. Potency, µM, for the others: largest response in the series, negative = inhibition, hits mostly inhibitors;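 further: the enzyme is Sfp with the accession as filed and its product quenches rhodamine fluorescence; 0% = enzyme reaction without inhibitor and -100% = no enzyme wells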
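Reaction rates are the 30-min fluorescence difference (ex 525, em 598 nm) in wells containing 15 nM Sfp, 5 uM rhodamine-CoA and 12.5 uM BHQ-2-YbbR at pH 7.6 with 10 mM MgCl2.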
The depositor's hits bear a star; ? = inconclusive; nt = not tested or not shown; ! = not active in a repeat; [ ] = another dose, or the depositor's remark. The sample as a whole holds a higher share of hits than the screen did. The call rests on the fitted dose curve; in most records, active means well fitted curve in the direction sought with a large enough effect; inconclusive means small, poorly fitted or top-dose-only effect, or another doubt; inactive means no such curve, though single readings can be large; an effect the other way counts as inactive or inconclusive. Potency means the concentration at half of the fitted maximal effect.

SMILES	GRP78 ERSR act	12-LOX inh	G9a inh	VDR inh	Sfp inh
CCn1nc(-c2cccs2)nc2c(=O)n(C)c(=O)nc1-2	-17.3%	nt	17.8µM*	-4.3%	-5.0%
COCCNC(=O)Cn1cc(/C=C2\C(=O)NC(=O)N(c3ccccc3F)C2=O)c2ccccc21	-3.7%	0.0%	6.3%	11.2%	-0.4%
Cc1c(CC(=O)N2CCN(C(c3ccccc3)c3ccccc3)CC2)c(=O)oc2cc(O)ccc12	nt	6.2%	nt	nt	nt
Cc1ccccc1C1=NCC(=O)N(CC(=O)NCc2ccco2)c2sc3c(c21)CCCC3	-3.9%	-26.4%	-16.0%[12.7 µM]	1.7%	50.1µM*
CCC(CC)c1cc([C@H]2CN3CC[C@H]2C[C@@H]3CNC(C)=O)nc(-c2ccncc2)n1	nt	44.9%[176 µM]	nt	nt	nt
O=C1NC(=O)N(c2ccc3c(c2)OCO3)C(=O)/C1=C\c1ccc(-c2ccccc2C(=O)O)o1	-4.2%	?	10µM*	?	50.1µM*
Clc1cccc(Cl)c1CN1CCN(c2ccccc2)CC1	-3.5%	?	25.1µM*	-9.0%	-25.6%
Cc1[nH]nc2c1C(c1ccc3c(c1)OCCO3)SCC(=O)N2 (stereo not drawn)	nt	3.1%	nt	nt	nt
CC1C(c2ccc(F)cc2)=[N+]([O-])C(C)(C(=O)c2ccccc2)N1O (stereo not drawn)	nt	3.8%	nt	nt	nt
O=C1NC(=O)C2(Cc3ccccc3N3CCCC32)C(=O)N1Cc1ccccc1 (stereo not drawn)	-5.7%	0.0%	35.5µM*	?	56.2µM*
CC(C)N(Cc1ccccc1)C(=O)CCS(=O)(=O)c1ccc2c(c1)oc(=O)n2C	-1.7%	11.1%	70.8µM*	-4.8%	4.4%
COc1ccc(/C=C2/C(=O)NC(=O)N(C3CCCCC3)C2=O)cc1CSc1ccccn1	nt	?	?	nt	56.2µM*
Cc1noc(C)c1C(=O)N1C2CCC1CN(C(C)C)C2	nt	13.7%[12.5 µM]	nt	nt	nt
Cn1c(O)c(C=NCCN2CCOCC2)c(=O)n(C)c1=S	-4.4%	-1.4%	31.6µM*	-17.8%	-5.1%
CN1[C@@H](CC(=O)c2ccccc2)CCC[C@H]1C[C@H](O)c1ccccc1	-4.7%	-14.9%	27.8%[12.7 µM]	1.6%	-7.9%
CCOC(=O)C1CCN(/C=C2/C(=O)NC(=O)N(c3ccc(OCC)cc3)C2=O)CC1	-3.0%	-20.2%	?	3.3%	-15.4%
Cn1nc(-c2ccc(F)cc2)cc1[C@H]1CN2CC[C@H]1C[C@@H]2CNC(=O)COc1ccccc1	nt	2.5%	nt	nt	nt
CN(C)c1ccc(C(=O)N2CCC3(CC2)c2nccn2-c2ccccc2CN3C)cc1	nt	36.3%	nt	nt	nt
O=C1NC(=O)N(c2ccc(Cl)cc2)C(=O)/C1=C/c1coc2ccc(O)cc2c1=O	-5.5%	?	15.8µM*	?	44.7µM*
O=C(O)CC[n+]1ccc(-c2cc[n+](CCC(=O)O)cc2)cc1	nt	14.1µM*	nt	nt	nt
CCOc1ccc(-n2c(O)c(N=Nc3c(C)n(C)n(-c4ccccc4)c3=O)c(=O)[nH]c2=O)cc1	-3.2%	39.3%	-42.2%	9.8%	44.7µM*
Cn1cccc1/C=C1\C(=O)NC(=O)N(Cc2ccccc2Cl)C1=O	-5.3%	?	44.7µM*	0.2%	-14.6%
COc1ccc(N2C(=O)NC(=O)/C(=C\c3ccc([N+](=O)[O-])s3)C2=O)cc1	-9.5%	44.7µM*	7.94µM*	70.8µM*	39.8µM*
COc1ccc(NC(=O)CCc2nc(C3=CCN(Cc4cccc(Cl)c4)CC3)no2)c(OC)c1	-2.1%	-12.0%	?	1.2%	nt
O=C(c1ccccc1)N1C[C@@H]2C[C@H](C1)c1c(/C=C/c3ccc(Cl)cc3)ccc(=O)n1C2	nt	8.5%[176 µM]	nt	nt	nt
SMILES	GRP78 ERSR act	12-LOX inh	G9a inh	VDR inh	Sfp inh
CC(=O)NCCc1c[nH]c2ccccc12	-1.7%	?	1.5%[59 µM]	-0.2%	21.4%
N#CC(C#N)=NNc1ccc([N+](=O)[O-])cc1	-1.0%	?	31.6µM*	?	8.6%
COc1ccc(CC(=O)N2CC3(CCN(C)CC3)c3cc(OC)c(OCc4ccccc4)cc32)cc1	nt	-11.0%	nt	nt	nt
CCOC(=O)c1c(/N=C/C2C(=O)NC(=O)NC2=O)sc2c1CCC2	1.0%	-2.3%	?	-10.3%	35.5µM*
COc1ccc(C2=NCC(=O)N(CC(=O)Nc3ccc(F)cc3F)c3sc4c(c32)CCC4)cc1	nt	-13.6%	nt	nt	nt
CCCCCSc1cc(OC)c(CCNC)cc1OC	-3.6%	?	?	2.8%	5.8%
CC(C)c1nccn1C(C)C(=O)N1CCC(C#N)(c2ccccc2)CC1 (stereo not drawn)	nt	-11.0%	nt	nt	nt
COc1cc2c(cc1-c1ccc(O)c(F)c1)NC(=O)C21CCN(C(C)=O)CC1	nt	16.6%[176 µM]	nt	nt	nt
COc1ccc([N+](=O)[O-])cc1N=Cc1c(O)n(CCc2ccccc2)c(=O)n(C(C)C)c1=O	-0.1%	-11.5%	?	4.1%	-10.6%
COCCNC(=O)[C@H]1CN2CC[C@H]1C[C@@H]2Cn1cc(CN(C)C)nn1	nt	70.8%[176 µM]	nt	nt	nt
O=C(O)CNC(=O)C(CS)Cc1ccccc1 (stereo not drawn)	0.1%	?	-6.9%[59 µM]	-8.6%	0.794µM*
COc1ccc(C(=O)OC2CC[C@@]3(C)C4CCC5[C@]6(O)C[C@H](O)[C@@]7(O)C(CN8CC(C)CCC8[C@@]7(C)O)[C@]6(O)C[C@@]53O[C@]24O)cc1OC (stereo partly drawn)	nt	-0.6%	nt	nt	nt
O=C1CC2CCN(CC3CCCC3)CC2CCN1 (stereo not drawn)	nt	1.3%[12.5 µM]	nt	nt	nt
O=C(c1ccc(F)cc1)N1CCC2(CC1)OCCO2	0.1%	7.6%	nt	1.5%	5.4%
CCOC(=O)c1ccc(N=C(c2ccccc2)c2c(O)n(C)c(=O)n(C)c2=O)cc1	4.6%	0.0%	50.1µM*	-20.4%	?
O=C(O)CCn1cc(C=C2C(=O)NC(=S)NC2=O)c(-c2cc3ccccc3oc2=O)n1	-1.8%	-0.4%	11.2µM*	?	10µM*
S=C(c1ccc(Cl)cc1)N1CCOCC1	-1.9%	?	11.2µM*	?	39.8µM*
COc1cc2c(cc1CCc1ccccc1)N(C(=O)[C@@H]1CCCO1)CC21CCN(C(C)=O)CC1	nt	11.2%	nt	nt	nt
C[C@H](N)Cc1cccc(C(F)(F)F)c1	-0.8%	nt	29.9µM*	2.2%	nt
CCC1(C)CC(C(N)=S)CCO1 (stereo not drawn)	-3.8%	8.91µM*	-138.5%[12.7 µM]	20µM*	4.47µM*
COc1ccc(C(=O)N2CCC3(CC2)OCCO3)cc1	0.2%	10.8%	nt	4.8%	5.4%
O=C(O)c1ccccc1-c1c2cc(Br)c(=O)cc-2oc2[c]([Hg])c(O)c(Br)cc12	-3.0%	nt	0.891µM*	2.24µM*	2µM*!
COCCN1C(=O)NC(=O)/C(=C\c2ccc(F)cc2)C1=O	-3.1%	-15.3%	?	-18.0%	?
Cc1nn(C)c(C)c1P(=S)(c1c(C)nn(C)c1C)N(C)C	2.8%	?	14.1µM*	-2.0%	-12.6%
O=C1NC(=O)N(Cc2ccco2)C(=O)/C1=C/c1ccc(-c2cccc([N+](=O)[O-])c2)o1	0.5%	nt	3.16µM*	14.1µM*	20µM*
SMILES	GRP78 ERSR act	12-LOX inh	G9a inh	VDR inh	Sfp inh
N[C@@H](CCCCP(=O)(O)O)C(=O)O	-2.9%	?	nt	2.2%	-6.9%
CC1=C(C(=O)O)N2C(=O)C(NC(=O)Cc3ccccc3)C2SC1 (stereo not drawn)	-0.5%	-18.3%	10µM*	28.7%	10µM*
O=[S+]1([O-])NC2(CCN(CC3CCCC3)C2)COc2ccncc21 (stereo not drawn)	nt	3.7%[6.33 µM]	nt	nt	nt
COc1ccc(-n2cc(C3=CCN(CCN4CCOCC4)CC3)cn2)cc1	nt	27.3%	nt	nt	nt
Cn1c(O)c(/C=C2\N=c3ccccc3=C2CCNC(=S)NC2CC2)c(=O)n(C)c1=O	1.2%	?	-116.5%[59 µM]	70.8µM*	31.6µM*
CCOC(=O)C1CCN(/C=C2/C(=O)NC(=S)N(c3ccccc3F)C2=O)CC1	-1.8%	-20.6%	nt	-14.2%	-8.8%
